A number with no mark means an inactive call. Inconclusive results are not listed. Entries that show only a call come without a potency. The source made the active and inactive calls. Unless noted, calls follow the shape of the dose curve; as a rule, active = well fitted curve in the direction sought with a large enough effect; inconclusive = small, poorly fitted or top-dose-only effect, or another doubt; inactive = no such curve, though single readings can be large; an effect the other way counts as inactive or inconclusive.
Assays:
[1] = qHTS assay to identify inhibitors of the type 1 interferon - major histocompatibility complex class I in skeletal muscle: Counter screen cell viability and HiBit confirmation (AID 1347412); details: iHSKM muscle cells + IFN-b, HiBiT or CellTiter-Glo, 24 h; for activity change, negative = inhibition: at 45.9 µM (top of the series); also: potency is read from the fitted curve at half-maximal effect; as to all read-outs here: nearly all actives have a fitted effect of over 60% in size
How it was run: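 CRISPR HLA-B*08:01-HiBit immortalized human myoblasts (C25cl48) stimulated with 4 ng/ml IFN-beta and compounds (12-point 1:3, top 46 uM final) for 24 h at 37 C. Duplicate plates read by HiBit lytic luminescence or CellTiter Glo ATP.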

[2] = target: Nuclear receptor subfamily 1 group I member 2 (Rattus norvegicus) (UniProt Q9R1A7); assay: qHTS assay for small molecule activators of the rat pregnane X receptor (rPXR) signaling pathway (AID 651751; call rule not given here); details: rPXR reporter cells, luciferase (One-Glo), 24 h
TAB109 = assay: qHTS profiling for inhibitors of Plasmodium falciparum proliferation (AID 504749); also: nearly all actives have a fitted effect of over 60% in size; also: potency is read from the fitted curve at half-maximal effect; details: P. falciparum in erythrocytes, SYBR Green DNA, 72 h; series mostly up to 28.7 µM
How it was run: (§1)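 SYBR Green fluorescence of parasite DNA, read after lysis and overnight dark incubation, measured growth over 72 h in erythrocyte culture at 0.3% parasitemia and 2.5% hematocrit. Data normalised to DMSO and 0.29 uM artemisinin, with plate-drift correction.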

TAB113 = assay: as above; details: P. falciparum in erythrocytes, SYBR Green DNA, 72 h; series mostly up to 28.7 µM
How it was run: as §1

TAB165 = assay: as above; details: P. falciparum in erythrocytes, SYBR Green DNA, 72 h; series mostly up to 28.7 µM
How it was run: as §1

W2 = assay: as above; details: P. falciparum in erythrocytes, SYBR Green DNA, 72 h; series mostly up to 28.7 µM
How it was run: as §1

[3] = qHTS assay for small molecule activators of the human pregnane X receptor (PXR) signaling pathway (AID 720659; call rule not given here); details: DPX-2 HepG2 CYP3A4-luciferase, 24 h; series mostly up to 92.3 µM

Chain of Nuclear receptor subfamily 1 group I member 2 (Rattus norvegicus) (Q9R1A7 whole entry, looked up): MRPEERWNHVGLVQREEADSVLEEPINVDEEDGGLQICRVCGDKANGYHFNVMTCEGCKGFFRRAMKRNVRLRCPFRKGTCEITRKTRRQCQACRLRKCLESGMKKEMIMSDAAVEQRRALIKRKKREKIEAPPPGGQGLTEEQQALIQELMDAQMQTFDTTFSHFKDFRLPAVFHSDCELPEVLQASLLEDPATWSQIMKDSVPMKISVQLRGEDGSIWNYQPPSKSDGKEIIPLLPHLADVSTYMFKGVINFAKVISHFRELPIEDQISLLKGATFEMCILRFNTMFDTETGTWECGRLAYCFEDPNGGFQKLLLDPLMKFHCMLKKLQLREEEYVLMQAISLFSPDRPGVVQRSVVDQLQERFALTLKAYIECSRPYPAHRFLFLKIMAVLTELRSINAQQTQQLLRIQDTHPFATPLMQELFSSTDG

O=C1Cc2c([nH]c3ccc(Br)cc23)-c2ccccc2N1
Potency ([1]; HiBiT): 15.7 µM (active)
activity change, negative = inhibition ([1]; Viability): -21.6%

CCCc1c(OCCCOc2ccc(OCC(=O)O)cc2)ccc(C(C)=O)c1O
max response [2]: -1.22%

CCCCCCCCCCCCCCC[C@H](O)[C@H](N)CO
Potency (TAB109): inactive
Potency (TAB113): inactive
Potency (TAB165): inactive
Potency (W2): inactive

CCCc1c(-c2ccc(O)cc2)nn(-c2ccc(O)cc2)c1-c1ccc(O)cc1
max response [2]: -3.52%
outcome [3]: inactive

CC(C)NC[C@H](O)COc1ccc(CC(N)=O)cc1
Potency (TAB109): inactive
Potency (TAB113): inactive
Potency (TAB165): inactive
Potency (W2): inactive

CC(O)C(O)[C@H]1CNc2nc(N)[nH]c(=O)c2N1 (some centres not stated)
Potency (TAB109): inactive
Potency (TAB113): inactive
Potency (TAB165): inactive
Potency (W2): inactive

CCCCCCCCCCCCCCSCC(=O)O
max response [2]: 5.54%
outcome [3]: inactive

O=c1[nH]c2cc(Cl)ccc2c(O)c1-c1ccc(Oc2ccccc2)cc1
Potency ([1]; HiBiT): 5.57 µM (active)
activity change, negative = inhibition ([1]; Viability): -0.671%

CC(=O)C(C)=O
max response [2]: -4.56%
outcome [3]: inactive

CN1C2CCC1CC(OC(c1ccccc1)c1ccccc1)C2 (configuration not stated)
Potency (TAB113): inactive
Potency (W2): 1.51 µM (active)

NC(=O)c1ccccc1
max response [2]: -1.26%
outcome [3]: inactive

CC[n+]1c(/C=C/C=C2/N(C)c3ccccc3C2(C)C)sc2ccccc21
Potency ([1]; HiBiT): 7.01 µM (active)
Potency ([1]; Viability): 9.91 µM (active)

Brc1c(Br)c(Br)c2[nH]cnc2c1Br
Potency ([1]; HiBiT): 14 µM (active)
activity change, negative = inhibition ([1]; Viability): 3.14%

C/C(=C\c1ccc(C(=O)O)cc1)c1ccc2c(c1)C(C)(C)CCC2(C)C
max response [2]: 1.8%

C=C1C(=O)O[C@@H]2[C@H]3O[C@]3(C)CCC=C(C)CC[C@@H]12
Potency ([1]; HiBiT): 8.83 µM (active)
activity change, negative = inhibition ([1]; Viability): 52.5%

CCCCCCCCCCCCCCCCCCOC[C@H](COP(=O)([O-])OCC[N+](C)(C)C)OC
Potency (TAB109): inactive
Potency (TAB113): inactive
Potency (TAB165): inactive
Potency (W2): inactive

c1ccc(C2CN3CCSC3=N2)cc1 (configuration not stated)
Potency (TAB109): 4.47 µM (active)
Potency (TAB113): 11.2 µM (active)
Potency (TAB165): 5.01 µM (active)
Potency (W2): 1.51 µM (active)

From PubChem BioAssay (NCATS)
